SMILES strings stand for the structures. The whole screen tested about 58,000 compounds, of which about 3,400 (5.9%) were called active.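 How the source made its calls: active means luminescence count or its row- and column-corrected plate score outside the 99.7% band of the plate's sample wells, on either side; inactive means the rest.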 The full list was thinned out, with actives kept by preference.

In this assay the target is D(1A) dopamine receptor (Homo sapiens) (UniProt P21728). Description: D1 CRE-luciferase signal change, two-sided – cell-based, HEK293 D1, dopamine EC30, D1 allosteric modulator project, primary screen (AID 641). The settings on record: dopamine EC30 potentiation, at 10 µM, actives deviate in either direction.
Sequence of D(1A) dopamine receptor (Homo sapiens) (P21728 whole entry, looked up): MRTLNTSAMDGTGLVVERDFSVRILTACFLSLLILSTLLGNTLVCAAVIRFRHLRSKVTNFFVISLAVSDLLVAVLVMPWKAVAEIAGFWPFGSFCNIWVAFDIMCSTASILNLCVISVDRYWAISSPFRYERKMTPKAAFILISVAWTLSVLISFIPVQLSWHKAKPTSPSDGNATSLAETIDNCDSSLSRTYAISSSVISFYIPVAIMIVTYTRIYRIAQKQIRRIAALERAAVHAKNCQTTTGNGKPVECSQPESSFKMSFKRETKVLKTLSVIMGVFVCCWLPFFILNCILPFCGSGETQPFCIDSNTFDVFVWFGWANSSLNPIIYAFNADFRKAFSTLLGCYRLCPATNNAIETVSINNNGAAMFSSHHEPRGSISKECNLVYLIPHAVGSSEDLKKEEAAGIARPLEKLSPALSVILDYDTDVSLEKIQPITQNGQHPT
For the compound `CCCCCCN=C(CC)c1c(O)n(CCCC)c(=O)[nH]c1=O`, the B-score was 2.24 (inactive). The result for `Cc1ccc2c(c1)C1CN(C)CCC1N2C(=O)Cn1nnc(-c2ccccc2F)n1` (stereo not given) reads -3.16 (active); that for `CCOC(=O)C(O)(c1ccc(NC(=O)c2ccco2)c(OC)c1)C(F)(F)F` (stereo not given), 0.817 (inactive); that for `CCC(=NCc1ccco1)c1c(O)n(Cc2ccccc2)c(=O)[nH]c1=O`, 10.9 (active). The result for `CC(=C1C(=O)c2ccccc2C1=O)N1CCN(CCN=Cc2c(O)n(C)c(=O)n(C)c2=O)CC1` reads -0.0144 (inactive); that for `Cc1cc(N2C(=O)C3CCCN3C2c2ccc(Cl)c(Cl)c2)no1` (stereo not given), 1.04 (inactive). With `CCCC(C)n1[nH]c(=O)c2c1NC(=O)CSC2c1ccc(OC)c(OC)c1` (stereo not given) the figure was 0.346 (inactive).

With `CCC(=NCCCO)c1c(O)n(-c2ccc(OC)cc2)c(=O)[nH]c1=O`, the B-score was -0.508 (inactive). With `CC(=NC1CCN(Cc2ccccc2)CC1)c1c(O)n(C)c(=O)n(C)c1=O` the figure was 0.191 (inactive); with `CCOC(=O)C(O)(c1ccc(N)c(OC)c1)C(F)(F)F` (stereo not given), -4.69 (active); with `CCN(CC)CCOC(=O)c1cc2cc(COC)ccc2o1`, 0.407 (inactive). With `N[C@@H](Cc1c[nH]c2ccccc12)c1nnc(SCc2c(F)cccc2Cl)o1` the figure was -0.133 (inactive); with `CCOP(=S)(OCC)SCOC(=O)NCC(=O)OC`, 1.46 (inactive). With `CCc1cccc2c(C#N)cn(CC(=O)N3CCOCC3)c12`, the B-score is -1.07 (inactive).

For `C=Cn1ccnc1P(=S)(c1cc(N(CC)CC)ns1)c1nccn1C=C`, the B-score is -0.0508 (inactive).

The record behind these values is PubChem BioAssay AID641 (Vanderbilt High Throughput Screening Facility, 2007).
